Rows were chosen to be rich in hits. Some 5.4% of all compounds tested hit in one or more screens of this group.
RORg inh: inhibitors of mouse ROR gamma transcriptional activity | P51450 | Drosophila S2 Gal4-RORgamma UAS-luciferase reporter, 20 h | Potency, µM (highest dose often 53.6 µM), without a hit: at the highest dose activity change, negative = inhibition, actives largely listed as inhibitors | actives 5.4% (n = 310,000); also: potency is read from the fitted curve at half-maximal effect; % is scaled to controls: 0 for no effect and ±100 for the full control effect; nearly all actives have a fitted effect of over 60% in size
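Drosophila Schneider cells stably carrying a metallothionein-driven Gal4 DBD–ROR gamma fusion and a UAS-Photinus luciferase reporter were exposed to compound for 1 hr, then induced with copper sulfate (700 uM final) for 20 hr at ambient temperature before luminescence reading.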
Six1-Eya2 inh: Six1/Eya2 interaction inhibition; Q15475+O00167; AlphaScreen GST-Six1/His-Eya2 binding, biochemical; hits give low values; activity change, % (concentration not given with the values); actives 0.56% (n = 360,000); AID 651725; in the data active = activity change below about -65%; inconclusive = mostly about -30% to -63%; also: % is scaled to controls: 0 for no effect and ±100 for the full control effect
Target sequence (O00167 whole entry, looked up): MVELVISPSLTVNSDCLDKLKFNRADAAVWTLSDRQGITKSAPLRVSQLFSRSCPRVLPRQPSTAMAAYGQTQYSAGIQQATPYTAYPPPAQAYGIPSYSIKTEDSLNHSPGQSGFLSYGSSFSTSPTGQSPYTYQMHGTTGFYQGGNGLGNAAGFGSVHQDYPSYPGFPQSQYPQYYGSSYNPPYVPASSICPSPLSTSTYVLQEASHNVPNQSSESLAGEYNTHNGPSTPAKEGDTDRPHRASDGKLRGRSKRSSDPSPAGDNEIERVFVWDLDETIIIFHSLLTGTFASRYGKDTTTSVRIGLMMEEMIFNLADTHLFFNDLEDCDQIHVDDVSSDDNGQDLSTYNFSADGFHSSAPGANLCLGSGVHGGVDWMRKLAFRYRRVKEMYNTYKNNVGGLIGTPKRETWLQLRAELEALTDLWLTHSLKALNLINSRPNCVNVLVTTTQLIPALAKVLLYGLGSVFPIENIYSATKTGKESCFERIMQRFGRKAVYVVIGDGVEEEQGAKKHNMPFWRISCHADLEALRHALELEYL
Target sequence (Q15475 whole entry, looked up): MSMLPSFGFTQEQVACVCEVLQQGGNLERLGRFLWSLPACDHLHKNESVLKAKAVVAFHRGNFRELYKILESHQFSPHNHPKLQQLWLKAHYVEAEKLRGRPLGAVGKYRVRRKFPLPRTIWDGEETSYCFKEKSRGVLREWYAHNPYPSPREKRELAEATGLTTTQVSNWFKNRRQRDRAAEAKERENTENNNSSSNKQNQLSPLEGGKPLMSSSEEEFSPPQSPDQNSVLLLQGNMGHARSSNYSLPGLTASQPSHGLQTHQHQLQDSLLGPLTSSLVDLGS
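GST-Six1 + His-Eya2 (5X stock: 250/500 nM); Tris pH 8.0, 300 mM NaCl, 0.05% BSA, 0.02% Tween 20; GSH donor/Ni acceptor beads; 1 h 37 °C dark; AlphaScreen readout.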
p53 reactivator: re-activators of mutant p53 | Potency, µM (doses to about 92.2 µM), without a hit: top-dose activity change, positive = activation, hits mostly activators | H1299 p53-A138V BP100-luciferase reporter, luminescence, 24 h | actives 0.063% (n = 320,000); also: potency is read from the fitted curve at half-maximal effect; % of control where 0% means no effect; nearly all actives have a fitted effect of over 45% in size
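p53-null H1299 cells stably carrying temperature-sensitive p53-A138V and a BP100-luciferase reporter were pinned with compounds (4-point, 1:5 series) and held 24 hrs at 37 deg C. Luminescence was read 10 min after detection reagent.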
CtBP-E1A inh: blocks the CtBP interaction with E1A; AlphaScreen GST-E1A/His-CtBP binding, 1536-well; hits give low values; actives 0.49% (n = 340,000); activity change, % (test concentration not listed); in the data active = activity change below about -65%; inconclusive = mostly about -30% to -63%; also: % is scaled to controls: 0 for no effect and ±100 for the full control effect
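GST-E1A and His-tagged CtBP (125 nM each as 5X stock) were preincubated with pin-transferred compound for 2 h at 37 °C in the dark, then glutathione donor and nickel acceptor beads were added for 1 h before AlphaScreen reading.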
Gal4-VP16 FLuc: Gal4-VP16 reporter inhibition counter-screen. Drosophila S2 Gal4-VP16 UAS-luciferase, luminescence, 20 h. Potency, µM (titrated, usually from 53.6 µM), without a hit: at the top dose activity, negative = inhibition, hits mostly inhibitors. actives 3.5% (n = 310,000);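 also: Gal4-VP16 expression switched on by copper sulfate through the metallothionein promoter; potency is read from the fitted curve at half-maximal effect; % is scaled to controls: 0 for no effect and ±100 for the full control effect; nearly all actives have a fitted effect of over 50% in size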
An asterisk follows results filed as active. Unless noted, calls follow the shape of the dose curve; as a rule, active = well fitted curve in the direction sought with a large enough effect; inconclusive = small, poorly fitted or top-dose-only effect, or another doubt; inactive = no such curve, though single readings can be large; an effect the other way counts as inactive or inconclusive.

Screening CC1(c2ccc(OC(F)F)cc2)NC(=O)N(/N=C/c2c(O)ccc3ccccc23)C1=O (configuration not stated) returned RORg inh inconclusive, Six1-Eya2 inh 1, p53 reactivator -15%, CtBP-E1A inh 16 and Gal4-VP16 FLuc 14µM*.
Nc1cc(=O)[nH]c(=S)n1-c1cccc(C(F)(F)F)c1 was read as RORg inh -40%, Six1-Eya2 inh 0, p53 reactivator 0%, CtBP-E1A inh 0 and Gal4-VP16 FLuc 5%.
`CCN(CC)C(=O)COc1c(-c2ccco2)oc2ccccc2c1=O` gave RORg inh 5%, Six1-Eya2 inh 0, p53 reactivator 5%, CtBP-E1A inh -2 and Gal4-VP16 FLuc -10%.
CCNc1c(C(=O)O)ccc2c1C(=O)c1ccccc1C2=O was read as RORg inh inconclusive, Six1-Eya2 inh -26, p53 reactivator -28%, CtBP-E1A inh -1 and Gal4-VP16 FLuc 13µM*.
For O=C(N/N=C/C(Cl)=C\c1ccccc1)c1ccco1 the results were RORg inh inconclusive, Six1-Eya2 inh -14, p53 reactivator inconclusive, CtBP-E1A inh -77* and Gal4-VP16 FLuc -11%.
COc1cc(C(=O)NC(=S)NC(C)C)cc(OC)c1OC was read as RORg inh 7.9µM*, Six1-Eya2 inh -7, p53 reactivator -12%, CtBP-E1A inh -14 and Gal4-VP16 FLuc inconclusive.
COc1ccc(CNC(=S)NCc2ccc(F)cc2)cc1 was read as RORg inh 11µM*, Six1-Eya2 inh -7, p53 reactivator -4%, CtBP-E1A inh inconclusive and Gal4-VP16 FLuc inconclusive.
CCN1C[C@@H]2[C@@H]3C(=O)N(Cc4ccccc4)C(=O)[C@@H]3[C@](C)(C1=O)N2C(=O)c1ccc(Cl)c(Cl)c1 was read as Six1-Eya2 inh 4 and CtBP-E1A inh 9.
Screening O=C(/C=C/c1ccc(O)cc1)c1ccccc1 returned RORg inh inconclusive, Six1-Eya2 inh 0, p53 reactivator inconclusive, CtBP-E1A inh 3 and Gal4-VP16 FLuc -18%.
For CCNC(=S)Nc1scc(-c2ccccc2)c1C(=O)OCC the results were RORg inh 1.4µM*, Six1-Eya2 inh -14, p53 reactivator -1%, CtBP-E1A inh -5 and Gal4-VP16 FLuc 2.5µM*.
Screening Cn1ncc(Cl)c1C(=O)NC(=S)Nc1sc2c(c1C#N)CCCCC2 returned RORg inh 11µM*, Six1-Eya2 inh -4, p53 reactivator 8%, CtBP-E1A inh -2 and Gal4-VP16 FLuc inconclusive.
For CN1C(=O)c2cccc3c(N(C)C)ccc(c23)C1=O the results were RORg inh inconclusive, Six1-Eya2 inh 10, p53 reactivator inconclusive and Gal4-VP16 FLuc -3%.
O=C(N/N=C/C=C/c1cccc([N+](=O)[O-])c1)c1ccncc1 was read as RORg inh 7.1µM*, Six1-Eya2 inh -20, p53 reactivator 13%, CtBP-E1A inh 4 and Gal4-VP16 FLuc inconclusive.
For O=C(Cc1ccc(Cl)cc1)NCCc1c[nH]c2ccccc12 the results were Six1-Eya2 inh -8 and CtBP-E1A inh -5.
Screening CC(C)(C)OC(=O)CN1C(=O)S/C(=C\c2ccc(-c3cccc(C(=O)O)c3)o2)C1=O returned RORg inh inconclusive and Gal4-VP16 FLuc -14%.
For O=C(CSc1n[nH]c(-c2ccccn2)n1)Nc1ccc(F)cc1 the results were RORg inh 7.9µM*, Six1-Eya2 inh inconclusive, p53 reactivator inconclusive, CtBP-E1A inh -95* and Gal4-VP16 FLuc inconclusive.
For NC(Cc1ccc(C(F)(F)F)cc1)c1csc(Nc2ccc(S(N)(=O)=O)cc2)n1 (configuration not stated) the results were Six1-Eya2 inh -6 and CtBP-E1A inh -4.
O=C(NCc1ccco1)N1c2ccccc2Sc2ccccc21 was read as RORg inh inconclusive, Six1-Eya2 inh -22, p53 reactivator -2%, CtBP-E1A inh -17 and Gal4-VP16 FLuc 35µM*.
For CCSc1nnc(-c2ccccc2N=Cc2c(C)[nH]n(-c3ccccc3)c2=O)c(=O)[nH]1 the results were RORg inh 42%, Six1-Eya2 inh -24, p53 reactivator 3%, CtBP-E1A inh inconclusive and Gal4-VP16 FLuc inconclusive.

Compound activity: PubChem BioAssay, National Center for Advancing Translational Sciences (NCATS)
